# High-throughput results (PubChem BioAssay)
# The list is not random: actives were taken first. Their share in the collection is about 12%.
# Sfp PPTase inh = inhibitors of Bacillus subtilis Sfp phosphopantetheinyl transferase; Biochemical Sfp PPTase activity, qHTS; hit rate 3.5% among 310,000; Q9F4F7; Potency, µM, without a hit: largest response in the series, negative = inhibition, actives largely listed as inhibitors;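 also: the enzyme is Sfp with the accession as filed and its product quenches rhodamine fluorescence; 0% = enzyme reaction without inhibitor and -100% = no enzyme wells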
#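 Reaction rates are the 30-min fluorescence difference (ex 525, em 598 nm) in wells containing 15 nM Sfp, 5 uM rhodamine-CoA and 12.5 uM BHQ-2-YbbR at pH 7.6 with 10 mM MgCl2.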
# VP16 counter = Gal4-VP16 reporter inhibition counter-screen | Drosophila S2 Gal4-VP16 UAS-luciferase, luminescence, 20 h | Potency, µM (doses to about 53.6 µM), for the others: at the top dose activity, negative = inhibition, most hits filed as inhibitors | hit rate 3.5% among 310,000 | AID 2546;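 also: Gal4-VP16 expression switched on by copper sulfate through the metallothionein promoter; nearly all actives have a fitted effect of over 50% in size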
# ALDH1A1 inh = ALDH1A1 (human) enzyme inhibition; P00352; Purified ALDH1A1, NADH fluorescence, propionaldehyde substrate; hit rate 7.3% among 220,000; Potency, µM (highest dose often 75.3 µM), without a hit: top-dose activity, negative = inhibition, most hits filed as inhibitors; active = well fitted inhibition curve with a large enough effect, not every such curve was filed as active; inconclusive = small, poorly fitted or top-dose-only effect, or another doubt; inactive = no such curve, though single readings can be large or run the other way;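 also: plate controls were no enzyme wells and a reference inhibitor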
# PLK1 PBD inh = inhibitors of human PLK1 polo-box domain binding. P53350. Plk1 PBD binding of FITC phosphopeptide, fluorescence polarization. Potency, µM, inactives show max response, negative = inhibition, most hits filed as inhibitors. hit rate 2.8% among 360,000. AID 720504; also: series mostly up to about 57 µM; nearly all actives have a fitted effect of over 65% in size
# RORgamma inh = ROR gamma (mouse) transcription inhibition | hit rate 5.4% among 310,000 | Drosophila S2 Gal4-RORgamma UAS-luciferase reporter, 20 h | Potency, µM (series often up to 53.6 µM), for inactives: top-dose activity change, negative = inhibition, usual class: inhibitors; also: nearly all actives have a fitted effect of over 60% in size
# Target sequence (P51450 whole entry, looked up, the tested form may be a part): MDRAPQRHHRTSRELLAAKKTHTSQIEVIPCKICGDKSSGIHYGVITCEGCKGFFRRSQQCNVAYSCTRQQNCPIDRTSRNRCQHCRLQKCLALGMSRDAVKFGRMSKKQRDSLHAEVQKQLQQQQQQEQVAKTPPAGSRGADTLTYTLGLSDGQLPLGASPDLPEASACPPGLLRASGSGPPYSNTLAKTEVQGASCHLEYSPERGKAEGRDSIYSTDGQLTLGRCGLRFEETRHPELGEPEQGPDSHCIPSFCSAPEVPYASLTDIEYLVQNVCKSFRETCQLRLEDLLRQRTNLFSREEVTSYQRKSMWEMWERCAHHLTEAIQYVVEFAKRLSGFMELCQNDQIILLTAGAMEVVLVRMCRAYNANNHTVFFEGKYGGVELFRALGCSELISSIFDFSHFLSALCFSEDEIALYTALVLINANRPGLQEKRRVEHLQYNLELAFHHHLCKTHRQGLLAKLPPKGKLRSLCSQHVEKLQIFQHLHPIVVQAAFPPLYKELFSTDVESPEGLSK
#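 In this cell-based reporter format, copper sulfate (700 uM final) drives Gal4–ROR gamma fusion expression from a metallothionein promoter in Drosophila Schneider cells; compounds preincubated 1 hr, reporter read after 20 hr at ambient temperature.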
# * hit, by the source's call; ? = inconclusive; . = no result shown; [ ] = another dose, or the depositor's remark. Unless noted, calls follow the shape of the dose curve; as a rule, active = well fitted curve in the direction sought with a large enough effect; inconclusive = small, poorly fitted or top-dose-only effect, or another doubt; inactive = no such curve, though single readings can be large; an effect the other way counts as inactive or inconclusive. Unless noted, % is scaled to controls: 0 for no effect and ±100 for the full control effect; potency is read from the fitted curve at half-maximal effect.
SMILES,Sfp PPTase inh,VP16 counter,ALDH1A1 inh,PLK1 PBD inh,RORgamma inh
CCN(CC)c1ccc(NC(=O)OC)cc1,-21%,8%,9%,-1%,36%
COc1ccc(/C=C/c2nc3ccccc3n2C)cc1,-14%,?,?,-7%,2µM*
C[C@H]1CN([C@@H](C)CO)C(=O)CCCn2cc(nn2)CO[C@@H]1CN(C)C(=O)Nc1ccc(N2CCN(C)CC2)cc1,.,.,.,3%,.
Cc1ccc(NC(=S)NC2CCCC2)c(C)c1,16%,6.3µM*,.,-10%,7.1µM*
COC(=O)C[C@@H]1OC[C@H](Cc2ccccc2)N1S(=O)(=O)c1ccc(C)cc1,.,.,.,-6%,.
COc1cnc(-c2ccccc2)nc1Oc1cccc(C)c1,-4%,0%,17%,-3%,33%
Cc1ccc(-c2csc3ncnc(N4CCN(C(=O)c5ccccc5)CC4)c23)cc1,?,?,13µM*,-10%,-33%
Cc1csc(NC(=O)c2cccn2C)n1,16%,-19%,4%,-2%,-15%
O=C(NC1CC1)C1CCN(S(=O)(=O)c2ccc(Cl)c([N+](=O)[O-])c2)CC1,.,.,.,-11%,.
CCOC(=O)c1c(/N=C/N(C)C)sc(C=O)c1-c1ccccc1,12%,1%,?,-3%,-19%
CC(=O)Nc1ccc(C(=O)N2CCCC(c3cc(C(=O)NCc4ccc(F)cc4)no3)C2)cc1 (configuration not stated),.,.,.,-10%,.
COCCNC(=S)N/N=C(\C)c1cccc(OC)c1,-5%,?,3%,-8%,4µM*
Cc1[nH]c2ccccc2c1C(=O)CN1CCN(C2CCCCC2)CC1,8%,1%,13µM*,.,10%
CC(C)c1ccc(C(=O)N2CCCC(c3cc(C(=O)Nc4ccc5c(c4)OCO5)no3)C2)cc1 (configuration not stated),.,.,.,10%,.
COc1ccc(Cn2nnnc2C(c2cc3cc(C)ccc3[nH]c2=O)N2CCN(C)CC2)cc1 (configuration not stated),1%,9%,-10%,-8%,3%
O=C(O)CCN1C(=O)/C(=C/c2ccc(-c3nc4ccccc4s3)o2)SC1=S,-21%,-12%,3.5µM*,9.5µM*,23%
O=C(c1ccc(-c2ccccc2)cc1)C1CCCN(C(=O)c2ccncc2)C1 (configuration not stated),17%,0%,13%,-15%,-1%
OC(COCC1COc2ccccc2O1)CN1CCCCC1 (configuration not stated),11%,-4%,17%,30µM*,-38%
Cc1cc(S(=O)(=O)Nc2ccc3c(c2)COC3=O)ccc1F,-10%,1%,?,-13%,40%
Cc1csc(NC(=O)c2cc(-c3ccco3)nc3ccccc23)n1,?,?,?,24µM*,?
C#CC(=O)N(c1cc(OC)ccc1OC)C(C(=O)NC1CCCC1)c1cccs1 (configuration not stated),-4%,7.1µM*,-8%,?,4.5µM*
CCC(=O)c1cn(CC(=O)Nc2cccc(C)c2C)c2ccccc12,9%,16%,.,-9%,-6%[1.91 µM]
Cn1c2c(c(=O)n(C)c1=O)CS(=O)c1ccccc1N2 (configuration not stated),.,.,.,-7%,.
CC(c1ccccc1)n1cnc2ccccc2c1=O (configuration not stated),4%,.,.,-4%,.
COc1ccc(C(=O)Cn2c(Br)nc3c2c(=O)n(C)c(=O)n3C)cc1,50µM*,-2%,-3%,-8%,2%
SMILES,Sfp PPTase inh,VP16 counter,ALDH1A1 inh,PLK1 PBD inh,RORgamma inh
CCOC(=O)N1CCN(c2c(NCCOC)c(=O)c2=O)CC1,4%,-4%,32µM*,-17%,-1%
CN(C)C(=O)c1ccc(NC(=O)c2cc(-c3ccco3)nc3ccccc23)cc1,21%,1%,.,?,-3%
Cc1ccc(S(=O)(=O)CCc2nnc(NC(=O)CCl)s2)cc1C,1%,?,1µM*,-30%,?
CCOn1c(=O)c(-c2cc3ccccc3o2)[n+]([O-])c2ccccc21,0%,13%,?,30µM*,21%
CC(=O)Nc1ccc(SCC(=O)c2c(N)n(Cc3ccccc3)c(=O)n(C)c2=O)cc1,0%,4%,.,?,21%
CCOC(=O)C1=C(C)Nc2ccccc2N=C1NC(=O)/C=C/c1ccc(OC)cc1OC,7%,0%,20µM*,-3%,6%
COc1cccc(C(=O)Oc2c(Br)cc(Br)cc2/C=N/NC(=O)c2cc(C)[nH]n2)c1,11%,22µM*,-15%,1%,-16%
COC(=O)c1ccc(C(NC(=O)OCc2ccccc2)/C(=C/[C@@H](C)C(=O)NCc2ccncc2)c2cccnc2)cc1 (some centres not stated),14%,-5%,4%,.,12%
O=C1/C(=C/c2ccc(F)cc2)SC(=S)N1CC(=O)N1CCCCC1c1cccnc1 (configuration not stated),?,4%,.,-6%,2%
CCCCNC(=O)c1ccc(Cn2c(=S)[nH]c3c([nH]c4ccc(OC)cc43)c2=O)cc1,10%,18µM*,7%,-4%,13µM*
CC(=O)OCC(NC(=O)C1CCCN1C(=O)OC(C)(C)C)C1OC(n2cc(F)c(=O)[nH]c2=O)C(OC(C)=O)C1OC(C)=O (configuration not stated),8%,-3%,.,.,-7%
C/C(CC(C)C)=N\NS(=O)(=O)c1ccc(C)c([N+](=O)[O-])c1,12%,-1%,.,30µM*,34%
CC1(C(=O)NS(=O)(=O)c2ccc(Cl)s2)CCN1C(=O)c1ccc(C2CCCCC2)cc1 (configuration not stated),.,.,.,-23%,.
CC(=O)NS(=O)(=O)c1ccc(NC(=O)[C@@H]2CCCN2S(=O)(=O)c2ccc(Cl)cc2)cc1,.,.,.,-11%,.
CS(=O)(=O)Nc1cccc(-c2nccc(Nc3ccc(F)cc3)n2)c1,-2%,2%,4%,.,?
O=C1C2C3C=CC(C2C(=O)N1C1CCCCC1)C1C2C(=O)N(C4CCCCC4)C(=O)C2C31 (configuration not stated),15%,-4%,1.4µM*,-1%,-1%
CS(=O)(=O)N1CCN(c2nc(-c3ccc(F)cc3)cs2)CC1,-5%,-2%,6%,-3%,38%
O=C1c2ccccc2C(=O)c2c(O)c(O)cc(O)c21,-20%,-19%,?,27µM*,-38%
Cc1cc(SCC(=O)NCC2CCCO2)nc2ccccc12 (configuration not stated),2%,-1%,.,0%,8%
CSc1nc(N2CCOCC2)c2c(c1C#N)CCCCC2,-3%,3%,22µM*,-4%,-15%
COCCNC(=O)c1ccc(Cl)c(Cl)c1,4%,6%,1%,-10%,-16%
COCCOC(=O)C(C#N)c1nc2ccccc2nc1N1CCN(Cc2ccccc2)CC1 (configuration not stated),-7%,6%,?,-11%,21%
NS(=O)(=O)c1ccc(NC(=S)N2CCN(C(=O)C3CCCO3)CC2)cc1 (configuration not stated),-18%,-1%,.,11µM*,-31%
N#Cc1ccc(/C=N/NC(=S)Nc2ccc(S(=O)(=O)N3CCOCC3)cc2)cc1,26%,?,.,-3%,1.8µM*
COc1cc(/C=N/Nc2ccc(Cl)nn2)cc(OC)c1O,50µM*,-4%,.,-3%,-28%
O=C(Nc1ccc(Oc2ccc(C(=O)O)c(C(=O)O)c2)cc1)c1cccs1,3%,-13%,1%,-2%,-31%
